Measured values as given in PubChem BioAssay.
The source made the active and inactive calls. Unless noted, the rule behind the calls is not given here.

Columns and labels:
[1] = HepG2 liver cancer cell viability effects, profiling panel, resazurin fluorescence, 24 h, PK04 Diversity Set (AID 1172); conditions: higher = more signal; note: test concentration not given here
[2] = basal S. cerevisiae growth modulation, no modifier, primary screen, OD600, strain BY4716, 24 h, basal condition (AID 1173); conditions: OD600, 24 h, higher = more signal, called active from +8 up or from −8 down
[3] = MM1S myeloma cell viability, profiling panel, resazurin fluorescence, basal, 24 h, PK04 Diversity Set (AID 1174); conditions: higher = more signal, called active from +8 up or from −8 down;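 note: MM1S multiple myeloma cell line; test concentration not given here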
[4] = target: Dihydroorotate dehydrogenase (quinone), mitochondrial (Plasmodium falciparum (isolate 3D7)) (UniProt Q08210); test: PfDHODH enzyme inhibitors, primary screen, biochemical, C-terminal His tag, absorbance 600 nm (AID 1175); conditions: DCIP absorbance 600 nm, higher = more signal, called active from +8 up or from −8 down;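 note: recombinant parasite enzyme with a five histidine tag at its C terminus; test concentration not given here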
Chain of Dihydroorotate dehydrogenase (quinone), mitochondrial (Plasmodium falciparum (isolate 3D7)) (Q08210 whole entry, looked up): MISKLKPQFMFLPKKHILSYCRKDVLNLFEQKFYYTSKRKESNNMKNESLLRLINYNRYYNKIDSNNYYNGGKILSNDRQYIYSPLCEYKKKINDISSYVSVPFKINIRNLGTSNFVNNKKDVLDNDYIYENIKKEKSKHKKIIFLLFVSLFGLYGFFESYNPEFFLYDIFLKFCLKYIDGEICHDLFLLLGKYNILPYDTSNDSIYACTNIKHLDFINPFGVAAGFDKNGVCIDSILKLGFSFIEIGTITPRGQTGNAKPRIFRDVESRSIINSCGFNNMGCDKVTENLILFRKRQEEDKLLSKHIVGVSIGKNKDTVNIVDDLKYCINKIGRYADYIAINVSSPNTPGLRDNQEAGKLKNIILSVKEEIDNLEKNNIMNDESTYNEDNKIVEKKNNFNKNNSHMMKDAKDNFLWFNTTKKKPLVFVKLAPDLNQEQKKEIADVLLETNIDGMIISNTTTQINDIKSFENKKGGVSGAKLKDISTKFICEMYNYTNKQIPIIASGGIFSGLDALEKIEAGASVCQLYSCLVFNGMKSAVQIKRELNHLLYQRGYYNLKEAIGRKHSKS

[5] = P. aeruginosa biofilm formation inhibitors, primary screen, strain PAO1, LB-PBS medium, absorbance 600 nm (AID 1176); note: test concentration not given here; conditions: P. aeruginosa PAO1 growth/biofilm, A600, 12 h; higher = more signal
[6] = S. cerevisiae RM11-1a growth modifiers, primary screen, strain RM11-1a, OD600, basal, 24 h (AID 1177); conditions: OD600, 24 h, higher = more signal, called active from +8 up or from −8 down;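 note: cultures grown under basal conditions with no added stressor; test concentration not given here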
[7] = E. coli acrAB mutant growth effects, primary screen, E. coli filamentation inducers, strain DRC39, OD650, 24 h (AID 1178); conditions: higher = more signal, called active from +8 up or from −8 down;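 note: growth measured as culture turbidity by optical density at 650 nm; test concentration not given here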
[8] = E. coli acrAB mutant growth effects, primary screen, E. coli filamentation inducers, strain DRC39, OD650, 48 h (AID 1179);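 note: screen aims at cell division blockers that make cells filament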; conditions: E. coli DRC39 delta-acrAB growth, higher = more signal, called active from +8 up or from −8 down
[9] = RPMI8226 myeloma cell viability, profiling panel, resazurin fluorescence, basal, 24 h, PK04 Diversity Set (AID 1180); conditions: higher = more signal;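 note: RPMI8826 multiple myeloma cell line at 5000 cells per well; test concentration not given here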
[10] = target: E3 ubiquitin-protein ligase XIAP (Homo sapiens) (UniProt P98170); test: XIAP binders, primary screen, biophysical, small-molecule microarray, fluorescence 635 nm (AID 1181); conditions: small-molecule microarray binding, higher = more signal;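 note: score merges 667 nm emission and signal to noise over triplicate slides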
Chain of E3 ubiquitin-protein ligase XIAP (Homo sapiens) (P98170 whole entry, looked up): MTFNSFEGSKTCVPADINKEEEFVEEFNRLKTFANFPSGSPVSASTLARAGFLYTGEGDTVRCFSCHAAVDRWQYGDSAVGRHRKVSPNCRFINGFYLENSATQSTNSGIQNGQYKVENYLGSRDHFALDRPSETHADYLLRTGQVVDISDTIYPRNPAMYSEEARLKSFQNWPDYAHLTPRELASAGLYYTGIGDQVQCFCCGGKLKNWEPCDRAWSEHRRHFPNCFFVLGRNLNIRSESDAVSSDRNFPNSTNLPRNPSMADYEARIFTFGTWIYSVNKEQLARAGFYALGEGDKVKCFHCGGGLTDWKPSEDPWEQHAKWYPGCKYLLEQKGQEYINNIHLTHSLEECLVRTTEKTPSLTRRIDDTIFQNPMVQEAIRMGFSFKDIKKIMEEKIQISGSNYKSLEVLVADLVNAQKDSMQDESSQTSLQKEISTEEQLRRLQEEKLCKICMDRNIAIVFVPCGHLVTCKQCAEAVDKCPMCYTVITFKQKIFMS

| SMILES | z-score [1] | z-score [2] | z-score [3] | composite z-score [4] | z-score [5] | z-score [6] | z-score [7] | z-score [8] | z-score [9] | composite z-score [10] |
| --- | --- | --- | --- | --- | --- | --- | --- | --- | --- | --- |
| COC(=O)C(CC#Cc1ccc2c(c1)[C@]1(C(=O)N2)[C@H](C(=O)NC[C@H](O)c2ccccc2)[C@H]2C(=O)O[C@H](c3ccccc3)[C@H](c3ccccc3)N2[C@@H]1c1ccc(O)cc1)C(=O)OC | 0.155 | 0.455 (inactive) | 0.515 (inactive) | -5.06 (inactive) | 1.05 (inactive) | 0.518 (inactive) | -0.196 (inactive) | -0.556 (inactive) | -0.464 | 0.076 |
| [N-]=[N+]=NCc1ccccc1C[C@@]1(C(N)=O)N=C(c2ccc(OCCCO)cc2)O[C@@H]1c1ccccc1N=[N+]=[N-] | 0.304 | -1.35 (inactive) | -1.32 (inactive) | 0.474 (inactive) | 2.28 (inactive) | 0.0193 (inactive) | 0.207 (inactive) | -0.893 (inactive) | -0.644 | 0.0871 |
| O=C1C2C=CC(C(O)C3CC=CCC3)N(Nc3ccc([N+](=O)[O-])cc3)C2C(=O)N1c1ccccc1 (stereo not given) | -0.681 | -0.541 (inactive) | -0.428 (inactive) | 0.354 (inactive) | 1.29 (inactive) | -0.0935 (inactive) | -0.544 (inactive) | -0.861 (inactive) | -0.617 | 0.26 |
| C=CC[C@]1(C(=O)NCC(O)CO)N=C(c2ccc(OCCCO)cc2)O[C@H]1c1ccccc1CN=[N+]=[N-] (stereo not given in full) | -0.766 | -0.432 (inactive) | -1.51 (inactive) | -0.0887 (inactive) | 1.27 (inactive) | 0.244 (inactive) | -0.363 (inactive) | 0.196 (inactive) | -0.566 | -0.0136 |
| C=C(/C=C\CNS(=O)(=O)c1ccc(C)cc1)[C@H](O)[C@H]1CCCN1S(=O)(=O)c1ccccc1[N+](=O)[O-] | -0.527 | 0.487 (inactive) | -0.943 (inactive) | 1.57 (inactive) | 1.21 (inactive) | 2.53 (inactive) | 1.12 (inactive) | -0.23 (inactive) | -0.851 | -0.0448 |
| COCCCNC(=O)[C@@]1(c2ccc([N+](=O)[O-])cc2)CC(=O)N(C2CCCCC2)[C@@H]1c1ccc(CO)cc1I | 0.545 | -0.24 (inactive) | 0.678 (inactive) | 0.219 (inactive) | 0.966 (inactive) | -0.251 (inactive) | 0.0675 (inactive) | -0.279 (inactive) | 1.16 | 0.0449 |
| CC(C)(C)OC(=O)CC[C@]1(C(=O)N2CCOCC2)COC(c2ccc(OCCCO)cc2)=N1 | 0.329 | -0.444 (inactive) | 0.475 (inactive) | -0.0274 (inactive) | 0.149 (inactive) | 0.568 (inactive) | 1.21 (inactive) | 1.37 (inactive) | 0.227 | 0.0996 |
| COc1ccc([Si](C)(C)[C@@H]2[C@@H](CC(=O)N(CCO)Cc3ccccc3)O[C@]3(C(=O)N(Cc4cccc(I)c4)c4ccccc43)[C@H]2C)cc1 | -2.2 | -0.142 (inactive) | -3.25 (inactive) | 0.704 (inactive) | 1.51 (inactive) | 2.64 (inactive) | -0.335 (inactive) | -0.795 (inactive) | -2.96 | 0.236 |
| O=C1O[C@@H](c2ccccc2)[C@@H](c2ccccc2)N2[C@@H](c3ccc(OCCO)cc3)[C@]3(C(=O)Nc4ccc(C#CC5=CCCCC5)cc43)[C@@H](C(=O)Nc3nc4ccccc4s3)[C@H]12 | -0.533 | 1.46 (inactive) | -1.21 (inactive) | -4.05 (inactive) | 3.52 (inactive) | 2.53 (inactive) | -0.304 (inactive) | 0.141 (inactive) | -1 | -0.339 |
| CCc1cccc(NC(=O)O[C@H]2[C@H](OC(=O)Nc3ccccc3-c3ccccc3)[C@H](OC(=O)Nc3ccccc3-c3ccccc3)[C@@H](OC)O[C@@H]2CO)c1 | 0.235 | 0.371 (inactive) | -0.444 (inactive) | -0.371 (inactive) | 0.537 (inactive) | 2.19 (inactive) | -1.34 (inactive) | -1.66 (inactive) | -0.254 | 0.146 |
| CO[C@H]1O[C@H](CO)[C@@H](OC(=O)CCc2ccccc2)[C@@H]2OC(=O)[C@@H](Cc3ccc4ccccc4c3)C/C=C/C[C@H](Cc3ccc4ccccc4c3)C(=O)O[C@@H]12 | -0.826 | -0.998 (inactive) | -0.333 (inactive) | -1.32 (inactive) | -0.0558 (inactive) | -1.11 (inactive) | 0.552 (inactive) | 0.9 (inactive) | -0.591 | 0.0302 |
| O=C1O[C@H](c2ccccc2)[C@H](c2ccccc2)N2[C@H]1[C@@H](C(=O)N1CCCCCCC1)[C@]1(C(=O)Nc3ccc(C#CCCO)cc31)[C@H]2c1ccc(O)cc1 | 0.546 | 0.206 (inactive) | 1.33 (inactive) | -0.328 (inactive) | 0.93 (inactive) | 0.66 (inactive) | 0.783 (inactive) | 0.721 (inactive) | 0.838 | 2.21 |
| CN(C)CCCC[C@@H]1NC(=O)[C@H]2C[C@@H](C(=O)NCCCCCCNC(=O)CS)[C@@H](c3cccc(OCCO)c3)N2C1=O | -0.27 | -0.587 (inactive) | -0.956 (inactive) | -0.237 (inactive) | 0.463 (inactive) | -0.511 (inactive) | 0.329 (inactive) | 0.0044 (inactive) | -0.713 | -0.177 |
| C=C(C(=O)CC[C@@H](OC(=O)c1cccnc1)c1cccc(OCCO)c1)C(C)C | 0.38 | -0.58 (inactive) | -0.667 (inactive) | -1.33 (inactive) | 0.33 (inactive) | -1.3 (inactive) | 0.863 (inactive) | 0.816 (inactive) | -1.34 | 0.127 |
| O=C1N(Cc2ccccc2)Cc2ccccc2C[C@@]12COC(c1ccc(OCCCO)cc1)=N2 | 0.775 | 0.842 (inactive) | -8.43 (active) | 0.719 (inactive) | -0.289 (inactive) | 4.69 (inactive) | 1.42 (inactive) | 0.0613 (inactive) | -2.81 | -0.124 |
| CS(=O)(=O)CCOC(=O)C1=CC(CCCO)=CC(C2CC2)N(Cc2sc3ccccc3c2Cl)C=C1C(=O)OCCS(C)(=O)=O (stereo not given) | -0.0631 | -6.21 (inactive) | -0.548 (inactive) | -0.559 (inactive) | 0.0478 (inactive) | 0.155 (inactive) | 0.564 (inactive) | 0.156 (inactive) | -0.541 | 0.431 |
| CN(C)CCCCCCNC(=O)[C@@H]1C[C@@H]2C(=O)N[C@@H](CCCC[N+](C)(C)C)C(=O)N2[C@@H]1c1cccc(OCCO)c1 | 0.473 | -0.834 (inactive) | 0.349 (inactive) | -2.9 (inactive) | 0.0472 (inactive) | -1.75 (inactive) | 1.03 (inactive) | 1.62 (inactive) | -0.0472 | 0.141 |
| COc1ccc([Si](C)(C)[C@H]2[C@H](CC(=O)N3CCC[C@H]3CO)O[C@@]3(C(=O)N(C)c4c(Br)cc(C)cc43)[C@@H]2C)cc1 | 0.728 | -0.966 (inactive) | 0.968 (inactive) | -1.3 (inactive) | 0.92 (inactive) | 0.301 (inactive) | 0.541 (inactive) | 0.24 (inactive) | 0.235 | 1.43 |
| COC(=O)C[C@H]1O[C@]2(C(=O)N(C)c3ccccc32)[C@@H](C)[C@@H]1[Si](C)(C)c1ccccc1 | 1.45 | -2.07 (inactive) | 0.317 (inactive) | -0.343 (inactive) | -1.24 (inactive) | -0.136 (inactive) | 0.709 (inactive) | -0.106 (inactive) | 1.22 | 0.135 |
| C=CC[C@]1(C(N)=O)N=C(c2ccc(OCCCO)cc2)O[C@H]1c1ccccc1N=[N+]=[N-] | 0.021 | -0.925 (inactive) | -0.362 (inactive) | 0.315 (inactive) | 0.274 (inactive) | 1.32 (inactive) | 2.12 (inactive) | 2 (inactive) | -0.733 | 0.217 |
| [N-]=[N+]=Nc1ccccc1C[C@@]1(C(=O)NCC(O)CO)N=C(c2ccc(OCCCO)cc2)O[C@@H]1c1ccccc1N=[N+]=[N-] (stereo not given in full) | -2.15 | -1.75 (inactive) | -2.42 (inactive) | 0.791 (inactive) | 0.122 (inactive) | 0.629 (inactive) | 0.2 (inactive) | -0.456 (inactive) | -2.25 | 0.0651 |
| CN(C)C(=O)[C@]1(CCS(=O)(=O)c2ccccc2)N=C(c2ccc(OCCCO)cc2)O[C@@H]1c1ccccc1CN=[N+]=[N-] | 1.46 | 0.705 (inactive) | 0.273 (inactive) | 0.37 (inactive) | 0.743 (inactive) | 0.3 (inactive) | 0.293 (inactive) | -0.373 (inactive) | -0.0461 | 0.558 |
| COC(=O)[C@H]1N=C(c2ccc(OCCCO)cc2)O[C@H]1c1ccccc1N=[N+]=[N-] | 0.249 | -3.93 (inactive) | -0.971 (inactive) | 0.556 (inactive) | 1.43 (inactive) | 0.682 (inactive) | 0.584 (inactive) | -0.711 (inactive) | 0.464 | -0.141 |
